Bioassay records as filed in PubChem BioAssay.
AmpC det inh: AmpC beta-lactamase inhibition, detergent assay; P00811; 71,000 tested, 0.09% active; Potency, µM (doses to about 28.7 µM); purified AmpC, nitrocefin hydrolysis with detergent; active = well fitted curve in the direction sought with a large enough effect; inconclusive = small, poorly fitted or top-dose-only effect
Target sequence (P00811 whole entry, looked up): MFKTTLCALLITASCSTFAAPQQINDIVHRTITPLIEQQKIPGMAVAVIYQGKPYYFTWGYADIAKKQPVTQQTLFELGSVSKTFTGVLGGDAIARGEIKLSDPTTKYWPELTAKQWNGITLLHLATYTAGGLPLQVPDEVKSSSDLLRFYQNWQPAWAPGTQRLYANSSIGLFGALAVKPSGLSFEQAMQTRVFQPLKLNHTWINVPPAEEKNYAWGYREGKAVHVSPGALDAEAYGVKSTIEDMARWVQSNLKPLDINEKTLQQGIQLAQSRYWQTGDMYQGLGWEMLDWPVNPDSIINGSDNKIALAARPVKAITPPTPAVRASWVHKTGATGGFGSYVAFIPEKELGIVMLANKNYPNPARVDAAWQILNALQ
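E. coli AmpC (5.3 nM) in 20 mM phosphate pH 7.0 with 0.01% Triton X-100, preincubated 15 min RT with compound; nitrocefin (2 uL of 800 uM stock) hydrolysis followed by 480 nm absorbance every 20 s over 4 min.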
Anthrax LT inh: anthrax lethal toxin internalization inhibition | Potency, µM (highest dose often 40 µM), actives largely listed as inhibitors | Cells, anthrax lethal toxin internalization, FRET ratio (460/530) | AID 912 | 70,000 tested, 0.67% active; also: nearly all actives have a fitted effect of over 50% in size
AmpC inh no det: inhibitors of E. coli AmpC beta-lactamase without detergent | P00811 | AmpC nitrocefin hydrolysis, absorbance 480 nm, no detergent | Potency, µM (titrated, usually from 28.7 µM) | 71,000 tested, 1.8% active | AID 585
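Enzyme, pH 7.0 phosphate. Compound titrations were pre-incubated with AmpC for 15 min at room temperature before nitrocefin (stock 800 uM) addition; product formation was recorded at 480 nm every 20 s for 4 min.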
Prx2 Sm inh: blocks S. mansoni peroxiredoxin 2 enzymatic activity | 65,000 tested, 0.07% active | Potency, µM | S. mansoni Prx2 activity coupled to TGR/GSH (TGR is thioredoxin glutathione reductase), NADPH fluorescence loss, qHTS
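Prx2 activity was followed as the loss of NADPH fluorescence (ex 365/em 450 nm), read every 30 sec for 8 min after H2O2 start. The enzyme mix (50 nM Prx2, 25 nM TGR, GSH, NADPH; pH 7.4 phosphate buffer) was incubated with compound for 15 min at room temperature first.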
Each line names hits and unclear results; the compound was inactive in the other large screens; [ ] = another dose, or the depositor's remark. Rows were chosen to be rich in hits. Some 2.6% of all compounds tested hit in one or more screens of this group. Unless noted, calls follow the shape of the full dose curve.

O=C1C(Cl)=C(Cl)C(=O)C(Cl)=C1Cl	Anthrax LT inh inconclusive, AmpC inh no det 12.6µM (no result: Prx2 Sm inh)
O=C(NCCO)c1ccc2[nH]c3c(c2c1)CCCC3	none (no result: Prx2 Sm inh)
CC(=O)C1=C(C)Nc2ncnn2C1c1cccc(OCc2ccccc2)c1 (stereo not given)	AmpC inh no det 3.98µM[single pt active]
COc1c2c(nc3ccccc13)O[C@@H]([C@@](C)(O)CO)C2	none
Cc1cc(-c2ccccc2)n2ncc(C#N)c2n1	AmpC inh no det 4µM[single pt active]
COc1ccccc1C(c1nnnn1CCc1ccccc1)N1CCN(c2ccccc2)CC1 (stereo not given)	Anthrax LT inh 7.94µM
CCC(C)NC(=O)c1cn(CC)c2ccc(S(=O)(=O)N(C)C)cc2c1=O (stereo not given)	none
Cc1ccc(S(=O)(=O)N=Nc2c(O)[nH]c3cc(O)c(C(=O)O)cc23)cc1	none
Nc1nc2n(n1)C(c1c(F)cccc1Cl)CC(c1ccc(F)cc1)N2 (stereo not given)	AmpC inh no det 3.98µM[single pt active]
c1ccc2sc(C3(N4CCCCC4)CCCCC3)cc2c1	Anthrax LT inh 25.1µM
O=C1c2cc([N+](=O)[O-])ccc2-c2ccc3c4ccc5c6c(ccc(c7ccc1c2c73)c64)C(=O)c1cc([N+](=O)[O-])ccc1-5	AmpC inh no det 2.5µM
Cc1ccc(Nc2nc(N3CCOCC3)c3ccccc3n2)cc1	none
CN(C)c1ccc(/C=c2\sc3n(c2=O)CCCN=3)cc1	none
N[C@@H](Cc1c[nH]c2ccccc12)C(=O)NCC(=O)O	none
CCc1c(C)nc2cc(-c3ccc(OC)c(OC)c3)nn2c1N1CCCC1	none
COc1cccc(C(c2nnnn2CCc2ccccc2)N2CCN(c3ccccc3)CC2)c1OC (stereo not given)	Anthrax LT inh inconclusive
CCNc1ncc2nc(-c3ccc(F)cc3)c(=O)n(Cc3ccc(F)cc3)c2n1	none
C[C@@H](Cc1ccc2c(c1)OC(C(=O)O)(C(=O)O)O2)NC[C@H](O)c1cccc(Cl)c1	none
CCCCNc1cc(=O)n(C)c(=O)[nH]1	AmpC inh no det 3.98µM[single pt active]
CCn1cc(C(=O)NC2CCCCC2)c(=O)c2cc(S(=O)(=O)N(C)C)ccc21	AmpC inh no det 3.98µM[single pt active]
O=[N+]([O-])c1ccc2c(c1)S(=O)c1ccccc1-2 (stereo not given)	none
Cc1ccc(S(=O)(=O)C2(C(=O)NCc3ccc4c(c3)OCO4)CC2)cc1	AmpC inh no det 3.98µM[single pt active]
COc1ccc(S(=O)(=O)Cc2ccc(C(=O)N3CCOCC3)o2)cc1	AmpC inh no det 4µM[single pt active]
Cn1cccc1C(=O)NC(=O)COC(=O)c1ccccc1Sc1ccccc1C#N	Anthrax LT inh inconclusive, AmpC inh no det 3.98µM
O=c1cc(-c2ccc(O)c(O)c2)oc2cc(O[C@@H]3O[C@@H](CO)[C@@H](O)[C@@H](O)[C@H]3O)cc(O)c12	Anthrax LT inh inconclusive
